# PubChem BioAssay (Tox21)
# Results filed as inconclusive are left out. Calls of active or inactive are those of the source. Calls come from the whole dose curve; as a rule, active = well fitted cell-killing curve with a large enough effect in the repeat runs; inconclusive = weak or mixed curves, or effect the other way; inactive = flat fitted curve, though single readings scatter.
# Test: qHTS assay to identify small molecule antagonists of the estrogen related receptor signaling pathway with the pleiotropic PPARgamma coactivator (PGC) cell viability counter screen (AID 1224822;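 note: viability read after 17.5 h compound exposure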)
# Details: ERR/PGC reporter cell line viability counter screen; series mostly up to 46.1 µM; viability change, negative = cytotoxic: at the top concentration
# From the text: National Center for Advancing Translational Sciences [NCATS]
# NIH Chemical Genomics Center [NCGC]
# U.S. Environmental Protection Agency [EPA]
# National Institutes of Environmental Health Sciences [NIEHS]
# National Toxicology Program [NTP]
# U.S. Food and Drug Administration [FDA]
# Estrogen related receptors (ERRs), the first orphan nuclear receptors discovered, play an important role in the control of cellular energy metabolism. ERRs are required for high-energy production in response to the environmental challenges. The pleiotropic PPARgamma coactivator (PGC) is a major partner of ERR and a key regulator in energy homeostasis. Together they have been implicated in the etiology of metabolic disorders such as Type 2 diabetes and metabolic syndrome. ERR-alpha was also identified as an adverse marker for breast cancer progression; ERR-alpha-positive tumors have a poor prognosis. To screen and to identify environmental compounds that perturb the ERR and PGC/ERR signaling pathways could provide valuable information for potential therapeutic or preventive measures in the treatment of metabolic disease. To differentiate true PGC/ERR antagonists or agonist from cytotoxic substances, the assay is multiplexed with cell viability assay.
# Tox21 Assay Protocol Summary:
# The PGC/ERR cells were dispensed at 2,000 cells/5 ul/well in 1536-well white plates using a Multidrop dispenser. After the assay plates were incubated at a 37 C/5% CO2 incubator for 6 hours, 23 nL of compounds dissolved in DMSO, positive and negative controls or DMSO only was transferred to the assay plate by a pin tool. The plates were incubated at 37 C for 17.5 hours. 1 ul/well of CellTiter-Fluor reagent was added into the assay plates using a Flying Reagent Dispenser. After 30 min incubation at 37 C/5% CO2, the fluorescence intensity in the plates was measured using a ViewLux plate reader.
# % is set by controls: 0 for no effect and ±100 for the full control effect.
row,Structure (SMILES),"viability change, negative = cytotoxic"
1,COc1cc2c(cc1OC)C1CC(=O)C(CC(C)C)CN1CC2 (stereo not given),10.2% (inactive)
2,C/C(=C\c1ccc(C(=O)O)cc1)c1ccc2c(c1)C(C)(C)CCC2(C)C,-10.3% (inactive)
3,Nc1ncnc2c1nc(Br)n2C1OC2COP(=O)(O)O[C@@H]2C1O (stereo not given in full),7.19% (inactive)
4,CC(C)[C@@H]1CC[C@@H](C)C[C@@H]1P(=O)(c1ccccc1)c1ccccc1,9.29% (inactive)
5,NCCCCN,9.35% (inactive)
6,COc1cc(C(O)CO)ccc1OS(=O)(=O)O (stereo not given),10.4% (inactive)
7,COc1cc(SC)ccc1C(=O)N1CCC(Cc2ccccc2)CC1,-9.38% (inactive)
8,N#C/C(=C\c1ccc(O)c(O)c1)C(=O)NCCc1ccccc1,-8.36% (inactive)
9,C[N+](C)(C)CCOP(=O)(O)OP(=O)([O-])OC[C@H]1O[C@@H](n2ccc(N)nc2=O)[C@H](O)C1O (stereo not given in full),10% (inactive)
10,Oc1cc(O)c2c(c1)O[C@H](c1ccc(O)c(O)c1)[C@@H](O)C2,7.54% (inactive)
11,NS(=O)(=O)c1ccc(-n2nc(C(F)(F)F)cc2-c2ccc(Cl)cc2)cc1,-11.4% (inactive)
12,CN(C)c1nc(N)c(C(=O)N=C(N)N)nc1Cl,-17.3% (inactive)
13,Oc1ccc(C2CNCc3sccc32)cc1O (stereo not given),-5.32% (inactive)
14,Cc1cn([C@H]2CC(N=[N+]=[N-])[C@@H](CO)O2)c(=O)[nH]c1=O (stereo not given in full),9.61% (inactive)
15,CC(=O)[C@H]1CCC2C3CC=C4C[C@@H](OS(=O)(=O)O)CC[C@]4(C)C3CC[C@@]21C (stereo not given in full),9.66% (inactive)
16,CSC(N)=NCCC[C@H](N)C(=O)O,0.796% (inactive)
17,CC(C)(C)[C@]1(O)CCN2C[C@H]3c4ccccc4CCc4cccc(c43)[C@@H]2C1,-19.1% (inactive)
18,Nc1ncnc2c1ncn2C1CCCC1,9.51% (inactive)
19,O=C(O)C1=CCNCC1,-1.78% (inactive)
20,CC(=O)SC1CC2=CC(=O)CC[C@]2(C)C2CC[C@@]3(C)C(CC[C@@]34CCC(=O)O4)C12 (stereo not given in full),-8.6% (inactive)

row,Structure (SMILES),"viability change, negative = cytotoxic"
1,CC[C@H](NC(=O)c1c(C)c(-c2ccccc2)nc2ccccc12)c1ccccc1,-9.67% (inactive)
2,Cn1c(=O)c2[nH]c(-c3ccccc3)nc2n(C)c1=O,2.36% (inactive)
3,Nc1nc(N)c2nc(CNc3ccc(C(=O)NC(CCC(=O)O)C(=O)O)cc3)cnc2n1 (stereo not given),-13.2% (inactive)
4,CCN1/C(=C/C(C)=O)Sc2ccc(OC)cc21,5.91% (inactive)
5,N#Cc1cc2nc(O)c(O)nc2cc1[N+](=O)[O-],-0.753% (inactive)
6,COc1cc(CC(=O)O)ccc1O,2.36% (inactive)
7,C=CCN1CCc2c(cc(O)c(O)c2Cl)C(c2ccccc2)C1 (stereo not given),-8.8% (inactive)
8,N.N.O=C(O)C1(C(=O)O)CCC1.[Pt+2],10% (inactive)
9,CCCCCCC(=O)OC1CC(C)(C)NC(C)(C)C1,7.88% (inactive)
10,NCC1OC(OC2C(O)[C@@H](OC3C(O)C(N)CC(N)C3OC3OC(CO)C(O)C(O)C3N)O[C@@H]2CO)C(N)C(O)C1O (stereo not given in full),1.78% (inactive)
11,C[C@@H]1C(=O)NC2=Nc3cccc(Cl)c3CN21,-1% (inactive)
12,C=C[C@H]1CN2CC[C@@H]1C[C@@H]2[C@@H](O)c1ccnc2ccc(OC)cc12,-9.04% (inactive)
13,NC1(C(=O)O)CCc2cc(C(=O)O)ccc21 (stereo not given),9.54% (inactive)
14,CC(=O)SCC[N+](C)(C)C,8.83% (inactive)
15,COc1cc(N)c(Cl)cc1C(=O)OCCN1CCCCC1,6.37% (inactive)
16,CCCCCCCC/C=C\CCCCCCCC(=O)NCCO,1.21% (inactive)
17,O=c1ccc2c(OCCCCc3ccccc3)c3ccoc3cc2o1,1.66% (inactive)
18,CN1CC(O)C(O)C(O)C1CO (stereo not given),6% (inactive)
19,CC[C@H]1OC(=O)[C@H](C)[C@@H](O[C@H]2C[C@@](C)(OC)[C@@H](O)[C@H](C)O2)[C@H](C)[C@@H](O[C@@H]2O[C@H](C)C[C@H](NC)[C@H]2O)[C@](C)(O)C[C@@H](C)CN(C)[C@H](C)[C@@H](O)[C@]1(C)O,-4.83% (inactive)
20,CCN(CC)CCNC(=O)c1ccc(NS(C)(=O)=O)cc1,7.03% (inactive)
